Experimental data from PubChem BioAssay.
Where “and” joins values, the source holds several entries; their conditions need not be identical. Equal values may be shown once. Calls of active or inactive are those of the source.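 How the source made its calls, unless noted: active means compounds whose cell count with miR-34 switched on is under 0.7 times the count with it off; inactive means the rest.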

Assays:
[1] = sensitizers of A549 cells to miR-34 induction, primary screen, imaging, A549 dox-inducible miR-34, nuclei and caspase counts (AID 1347080); conditions: A549 miR-34 inducible, Hoechst nuclei count, 48 h
[2] = survival rescue of mitochondrial mutant cells in low glucose, primary screen, MELAS cybrids, Rieske KO mouse fibroblasts, CellTiter-Glo (AID 1508586;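 active means mean z-score across replicates of 1.96 or higher in either the MELAS or the Rieske mutant cell line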;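 further: z relative to plate mean and SD of compound and empty wells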)
[3] = biological target: NAD(+) hydrolase SARM1 (Homo sapiens) (UniProt Q6SZW1); assay: SARM1 TIR NADase inhibitors, cell lysate, NAD-Glo luminescence (AID 1508614;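 active means compound whose remaining NAD level is above about 45 nM, limit read from the data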); conditions: SAM-TIR HEK293T lysate NADase, at 1 µM, stronger effect = higher value
[4] = biological target: Mitogen-activated protein kinase 7 (Homo sapiens) (UniProt Q13164); assay: ERK5 transactivation activators in reporter cells, primary screen, cell-based, HTS (AID 1508626;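 active means luciferase signal above three times the same-plate solvent-only control wells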;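 further: luciferase driven by Gal4-ERK5 fusion binding five Gal4 sites before minimal TATA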); conditions: HeLa Gal4-ERK5 transactivation, 18 h, at 5 µM, stronger effect = higher value
[5] = viability rescue of complex I mutant cybrids, primary screen, cell-based, galactose medium, ATP luminescence (AID 1645843;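 active means z-score of at least 1.8 in each of two replicates, scored against plate mean and spread of sample wells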;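 further: positive z means more ATP and so rescue of galactose-driven cybrid death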); conditions: complex I mutant cybrid cells, 72 h, stronger effect = higher value
[6] = stronger effect = lower value, cell number ratio, induced over uninduced
[7] = measured here: relative caspase fold change +Dox/-Dox
[8] = measured here: total cells with miR-34 induction, stronger effect = lower value
[9] = measured here: total cells without miR-34 induction
[10] = MELAS cybrid survival, CellTiter-Glo 48 h, stronger effect = higher value
[11] = Rieske KO mouse fibroblast survival, CellTiter-Glo 72 h

Sequence of Mitogen-activated protein kinase 7 (Homo sapiens) (Q13164 whole entry, looked up, the tested form may be a part): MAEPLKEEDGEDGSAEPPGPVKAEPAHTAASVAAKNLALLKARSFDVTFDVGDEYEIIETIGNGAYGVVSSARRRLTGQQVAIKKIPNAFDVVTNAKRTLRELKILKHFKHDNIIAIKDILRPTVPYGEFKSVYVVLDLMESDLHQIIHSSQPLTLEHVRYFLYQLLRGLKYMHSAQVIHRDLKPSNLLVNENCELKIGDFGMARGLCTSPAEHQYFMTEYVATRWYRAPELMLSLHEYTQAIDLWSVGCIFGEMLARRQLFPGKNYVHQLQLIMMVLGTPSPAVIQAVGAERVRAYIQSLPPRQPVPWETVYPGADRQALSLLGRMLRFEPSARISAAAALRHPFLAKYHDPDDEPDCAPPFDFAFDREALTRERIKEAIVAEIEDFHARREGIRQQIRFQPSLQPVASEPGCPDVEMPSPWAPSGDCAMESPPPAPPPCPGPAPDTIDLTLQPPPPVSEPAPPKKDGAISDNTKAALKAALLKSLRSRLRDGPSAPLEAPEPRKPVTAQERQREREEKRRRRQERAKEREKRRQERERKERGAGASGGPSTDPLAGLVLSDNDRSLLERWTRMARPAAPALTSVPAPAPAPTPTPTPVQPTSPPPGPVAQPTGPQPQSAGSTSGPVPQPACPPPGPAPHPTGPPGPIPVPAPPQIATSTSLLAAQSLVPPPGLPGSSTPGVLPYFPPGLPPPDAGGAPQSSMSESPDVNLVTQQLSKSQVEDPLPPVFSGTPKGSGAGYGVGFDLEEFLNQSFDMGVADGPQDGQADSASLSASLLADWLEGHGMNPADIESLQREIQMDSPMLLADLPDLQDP
Sequence of NAD(+) hydrolase SARM1 (Homo sapiens) (Q6SZW1 whole entry, looked up, the tested form may be a part): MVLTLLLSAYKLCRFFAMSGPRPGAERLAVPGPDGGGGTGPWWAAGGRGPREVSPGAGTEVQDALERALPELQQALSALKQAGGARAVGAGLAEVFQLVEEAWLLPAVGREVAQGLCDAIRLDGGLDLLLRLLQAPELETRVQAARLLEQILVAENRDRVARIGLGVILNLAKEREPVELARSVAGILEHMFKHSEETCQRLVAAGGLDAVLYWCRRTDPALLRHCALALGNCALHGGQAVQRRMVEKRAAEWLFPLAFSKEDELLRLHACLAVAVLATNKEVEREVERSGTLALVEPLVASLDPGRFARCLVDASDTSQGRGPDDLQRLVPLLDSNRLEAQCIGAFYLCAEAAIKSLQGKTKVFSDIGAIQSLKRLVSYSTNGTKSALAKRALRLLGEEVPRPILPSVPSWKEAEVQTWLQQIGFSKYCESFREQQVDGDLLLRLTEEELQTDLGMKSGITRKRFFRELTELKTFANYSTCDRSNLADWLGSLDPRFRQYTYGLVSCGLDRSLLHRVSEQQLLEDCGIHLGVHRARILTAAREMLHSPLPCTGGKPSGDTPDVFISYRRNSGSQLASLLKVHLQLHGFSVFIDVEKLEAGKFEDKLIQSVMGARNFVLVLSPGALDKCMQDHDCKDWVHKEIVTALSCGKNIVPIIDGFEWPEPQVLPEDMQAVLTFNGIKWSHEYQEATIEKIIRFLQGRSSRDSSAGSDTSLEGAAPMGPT

Row | SMILES | fold change [1, 6] | fold change [1, 7] | cell count [1, 8] | cell count [1, 9] | z-score [2, 10] | z-score [2, 11] | remaining NAD [3] | luciferase signal [4] | z-score [5]
1 | CC(=O)[C@@]1(O)CC[C@H]2[C@@H]3C[C@H](C)C4=CC(=O)C=C[C@]4(C)[C@@]3(F)[C@@H](O)C[C@@]21C | 0.84 (inactive) | 1.39 | 6290 | 7490 | -0.955 (inactive) | 0.456 | 10 nM (inactive) | 76 AU (inactive) | 
2 | Cn1c([N+](=O)[O-])cnc1COC(N)=O | 0.949 (inactive) and 0.998 (inactive) and 0.92 (inactive) | 0.814 and 0.524 and 4.33 | 9230 and 8250 and 11400 | 9730 and 8270 and 12400 | -0.153 (inactive) and -0.082 (inactive) | -0.129 and 0.703 | 10 nM (inactive) | 108 AU (inactive) | 
3 | COc1cnc(NS(=O)(=O)c2ccc(N)cc2)nc1 | 0.943 (inactive) and 0.91 (inactive) and 0.881 (inactive) | 1.15 and 0.841 and 2.64 | 9880 and 7410 and 11400 | 10500 and 8140 and 12900 | -0.122 (inactive) and -0.879 (inactive) | -1.17 and -0.837 | 10 nM (inactive) | 40 AU (inactive) | 
4 | CC(=O)Oc1cccc2c1C(=O)c1c(OC(C)=O)cc(C(=O)O)cc1C2=O | 0.904 (inactive) | 2.1 | 8090 | 8950 | -0.263 (inactive) and -0.828 (inactive) | -0.165 and -1.06 | 10 nM (inactive) | 44 AU (inactive) | 
5 | CCOC(=O)NNc1nncc2ccccc12 | 0.882 (inactive) | 0.778 | 8120 | 9200 | -0.647 (inactive) | -0.171 | 10 nM (inactive) | 36 AU (inactive) | 
6 | COc1cc(NS(=O)(=O)c2ccc(N)cc2)ncn1 | 0.902 (inactive) and 0.903 (inactive) | 1.06 and 3.99 | 9390 and 12000 | 10400 and 13300 | 0.538 (inactive) | 0.095 | 10 nM (inactive) | 44 AU (inactive) | 
7 | Cc1c(N(C)CS(=O)(=O)O)c(=O)n(-c2ccccc2)n1C | 0.886 (inactive) and 0.92 (inactive) | 1.09 and 6.36 | 8550 and 11500 | 9640 and 12500 | -1.12 (inactive) | -0.298 | 10 nM (inactive) | 40 AU (inactive) | 
8 | CN1CCC(=C2c3ccccc3Sc3ccccc32)CC1 | 0.873 (inactive) | 1.16 | 7410 | 8480 | 0.363 (inactive) | 0.395 | 83 nM (active) | 64 AU (inactive) | 
9 | CCOc1ccc(NC(C)=O)cc1 | 0.886 (inactive) and 0.916 (inactive) | 1.49 and 0.787 and 3.07 | 9560 and 7800 and 11500 | 10800 and 8520 and 12600 | -0.475 (inactive) and -0.0201 (inactive) | -0.108 and 0.061 | 10 nM (inactive) | 68 AU (inactive) | 
10 | Nc1ccc(S(=O)(=O)NC(=O)c2ccccc2)cc1 | 0.806 (inactive) and 0.919 (inactive) | 1.13 and 2.49 | 7780 and 10600 | 9660 and 11500 | -0.2 (inactive) | -0.379 | 10 nM (inactive) | 32 AU (inactive) | 
11 | COc1c2occc2c(OC)c2c(=O)cc(C)oc12 | 0.924 (inactive) | 1.18 | 8440 | 9130 | -0.15 (inactive) | -0.129 | 10 nM (inactive) | 80 AU (inactive) | 
12 | Nc1ccc(S(=O)(=O)Nc2cnc3ccccc3n2)cc1 | 0.892 (inactive) and 0.874 (inactive) | 0.858 and 3.15 | 8790 and 11400 | 9850 and 13000 | 0.496 (inactive) | 0.547 | 10 nM (inactive) | 84 AU (inactive) | 
13 | Cc1ccc(C(=O)C(C)CN2CCCCC2)cc1 (stereo unspecified) | 0.986 (inactive) | 0.455 | 8610 | 8730 | -0.166 (inactive) | -0.145 | 10 nM (inactive) | 40 AU (inactive) | 
14 | OCC(O)CN1CCN(c2ccccc2)CC1 (stereo unspecified) | 0.91 (inactive) and 0.902 (inactive) and 0.934 (inactive) | 1.09 and 0.695 and 0.504 | 7870 and 8950 and 8400 | 8650 and 9930 and 8990 | -0.14 (inactive) and -0.167 (inactive) and 0.182 (inactive) | -0.169 and -0.218 and 0.0795 | 10 nM (inactive) | 48 AU (inactive) | 
15 | Nc1cc(-c2ccncc2)c[nH]c1=O | 0.97 (inactive) and 0.958 (inactive) | 0.721 and 1.08 | 9670 and 8610 | 9980 and 8980 | -0.926 (inactive) | -1.08 | 10 nM (inactive) | 104 AU (inactive) | 
16 | Nc1ccc(S(=O)(=O)Nc2nccs2)cc1 | 0.93 (inactive) and 0.957 (inactive) and 0.871 (inactive) | 1.04 and 0.824 and 4.44 | 8630 and 7440 and 10900 | 9270 and 7780 and 12500 | -0.000944 (inactive) and 0.344 (inactive) | -0.264 and 0.18 | 10 nM (inactive) | 84 AU (inactive) | 
17 | Cc1ccsc1/C=C/C1=NCCCN1C | 0.892 (inactive) and 0.795 (inactive) | 1.23 and 5.32 | 8120 and 10200 | 9110 and 12800 | -0.598 (inactive) | 0.242 | 10 nM (inactive) | 88 AU (inactive) | 
18 | N=C(N)N | 0.954 (inactive) and 0.99 (inactive) | 0.786 and 0.574 | 8580 and 8630 | 9000 and 8720 | -0.279 (inactive) | -0.172 | 10 nM (inactive) | 44 AU (inactive) | 
19 | CCC(Cc1c(I)cc(I)c(N)c1I)C(=O)O (stereo unspecified) | 0.941 (inactive) and 0.781 (inactive) | 0.773 and 3.75 | 9300 and 9110 | 9880 and 11700 | 0.0916 (inactive) | -0.459 | 10 nM (inactive) | 56 AU (inactive) | 
20 | CCOC(=O)c1ccc(N)cc1 | 0.793 (inactive) and 0.945 (inactive) and 0.848 (inactive) | 1.13 and 0.443 and 0.967 | 7670 and 8350 and 9530 | 9660 and 8840 and 11200 | -0.198 (inactive) and -0.244 (inactive) | -0.136 and -0.658 | 10 nM (inactive) | 112 AU (inactive) | 
21 | NC(=O)NC1NC(=O)NC1=O (stereo unspecified) | 0.95 (inactive) and 0.875 (inactive) | 1.05 and 3.99 | 8140 and 12000 | 8570 and 13800 | -0.771 (inactive) | 0.175 | 10 nM (inactive) | 72 AU (inactive) | 
22 | O=c1ccc2ccccc2o1 | 0.91 (inactive) and 0.88 (inactive) | 0.575 and 1.07 | 7780 and 10900 | 8550 and 12300 | -0.266 (inactive) | -0.22 | 10 nM (inactive) | 48 AU (inactive) | 
23 | COc1cc2c(cc1OC)C(=O)C(CC1CCN(Cc3ccccc3)CC1)C2 (stereo unspecified) | 0.863 (inactive) and 0.884 (inactive) | 1.25 and 2.01 | 8000 and 11200 | 9270 and 12700 | 1.84 (inactive) | 0.641 | 10 nM (inactive) | 32 AU (inactive) | -0.225 (inactive)
24 | Cc1cc(CC(=O)O)n(C)c1C(=O)c1ccc(Cl)cc1 | 0.925 (inactive) and 0.888 (inactive) | 1.12 and 2.44 | 9260 and 11200 | 10000 and 12600 | -0.685 (inactive) | -0.331 | 10 nM (inactive) | 96 AU (inactive) | 
25 | CCC(=O)c1c(O)cc(O)cc1O | 0.895 (inactive) | 0.888 | 7860 | 8770 | -0.229 (inactive) | -0.146 | 10 nM (inactive) | 60 AU (inactive) | 
